Screening data as filed in PubChem BioAssay.
p53 reactivator: qHTS assay for re-activators of p53 using a Luc reporter | Potency, µM (top dose mostly 92.2 µM), hits mostly activators | H1299 p53-A138V BP100-luciferase reporter, luminescence, 24 h | 320,000 compounds, 0.063% hits | AID 504706, 2011; further: nearly all actives have a fitted effect of over 45% in size
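p53-null H1299 cells stably carrying temperature-sensitive p53-A138V and a BP100-luciferase reporter were pinned with compounds (4-point, 1:5 series) and held 24 hrs at 37 deg C. Luminescence was read 10 min after detection reagent.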
TCR act: Activators of T cell receptors: qHTS campaign; 330,000 tested, under 10 active; Potency, µM (doses to about 9.22 µM), hits mostly activators; primary human leukocytes, anti-CD3, IL-2 HTRF, 48 h
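Readout: HTRF IL-2, Eu-cryptate/d2 antibody pair, 320nm excitation, 665nm emission. Stimulus: a-CD3 beads, no co-stimulation. Cells: primary human leukocytes. Exposure: 48 hr with compound.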
BRCA1 expr up: qHTS Assay to Identify Small Molecule Activators of BRCA1 Expression. MCF7-BRCA1-FFLuc reporter, luminescence, 48 h; response scale: scaled: vehicle 0%, 10 µM genistein 100%. Potency, µM (highest dose often 46.1 µM), most hits filed as activators. 380,000 compounds, 1.1% hits. AID 624202, 2012; further: nearly all actives have a fitted effect of over 80% in size
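Luminescence from a BRCA1-driven firefly luciferase in MCF7 cells was read after 48 h compound exposure at 37 C. Data normalized against DMSO and a 10microM genistein activation control, then curve-fitted across the titration.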
IL2 activator: qHTS of IL-2 Activators; IL-2 activation reporter assay, cell-based qHTS; stimulated with anti-CD3/CD4/CD28 beads; in transgenic mouse T cells; activation, % (series mostly up to about 46 µM); 360,000 compounds, 0.065% hits; in the data active means activation above about 50%; inconclusive means mostly about 30% to 49%
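First, unstimulated transgenic mouse T cells were exposed to compound for 60 min. Next, anti-CD3/anti-CD4-coated beads with anti-CD28 were added. Finally, after 18 h at 37 degrees C, EGFP and DsRed were imaged.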
uPA generation: qHTS for Inhibitors of Cell Surface uPA Generation. Potency, µM (highest dose often 38.3 µM), most hits filed as inhibitors. AID 540303, 2011. cell surface uPA generation assay, qHTS. 330,000 compounds, 0.31% hits; active means well fitted inhibition curve with a large enough effect; inconclusive means small, poorly fitted or top-dose-only effect; inactive means no such curve, though single readings can be large or run the other way; tested in mouse RAW 264.7 cells; further: nearly all actives have a fitted effect of over 55% in size
Hits are given with their value; - = inactive; ? = inconclusive; . = no result given. Only some compounds are listed: those with a hit (about 1.4% of all), similar ones and a draw of the others. Unless noted, the call rests on the fitted dose curve; in most records, active means well fitted curve in the direction sought with a large enough effect; inconclusive means small, poorly fitted or top-dose-only effect, or another doubt; inactive means no such curve, though single readings can be large; an effect the other way counts as inactive or inconclusive.

SMILES	p53 reactivator	TCR act	BRCA1 expr up	IL2 activator	uPA generation
CC1CCc2c(C(=O)Nc3nccs3)csc2C1 (centres undefined)	?	-	12.6µM	-	-
O=[S+]([O-])([O-])c1ccc2c(c1)cc([S+](=O)([O-])[O-])c1nn(-c3ccc(/C=C/c4ccc(-n5nc6c([S+](=O)([O-])[O-])cc7cc([S+](=O)([O-])[O-])ccc7c6n5)cc4[S+](=O)([O-])[O-])c([S+](=O)([O-])[O-])c3)nc12	.	.	-	.	.
Cc1cnc(NC(=O)c2sc(Nc3ccccc3)nc2N)o1	-	-	12.6µM	-	-
Oc1ccccc1C=NN=Cc1c(O)ccc2ccccc12	.	-	-	51.7	-
O=C(Nc1ccccc1)c1ccc(Br)o1	-	-	-	-	-
COc1cccc(-c2nc(SCc3ccc(C)cc3)n3[nH]c(=O)cc3n2)c1	.	.	-	.	.
CN(C)c1cccc(/C=C(\C#N)c2ccccc2)c1	?	-	?	-	?
CN(/N=C/c1ccc2c(c1)OCO2)c1ccccc1	10µM	-	7.08µM	-	-
COc1cc(CN(C(=O)c2ccc(C)cc2)c2ccccn2)cc(OC)c1OC	.	.	-	.	.
CN(C)c1ccc(Nc2ccc([N+](=O)[O-])cn2)cc1	-	-	3.16µM	-	-
O=C(Nc1ccccc1-c1nc2ccccc2[nH]1)c1ccc(N2C(=O)CCC2=O)cc1	-	-	-	111	-
O=c1[nH]cc(CCc2ccccc2)c2ncncc12	.	.	-	.	.
CCCN(CCC)c1cc(C)nc2nc(-c3ccc(Cl)cc3)nn12	.	.	-	.	.
COc1ccc(/C=C/C(=O)c2c(O)c(OC)c3occc3c2OC)cc1OC	.	.	-	.	.
Cc1cccc(CC(=O)NCC2CCCCC2)c1	?	-	10µM	-	-
Cc1nc2c(C(=O)NCc3ccccc3Cl)c[nH]n2c(=O)c1Cc1cccc(Cl)c1	.	.	-	.	.
COc1ccccc1CNc1cc(-c2ccccc2)nc2nncn12	.	.	-	.	.
CC(/C=N/N1CCN(c2ccccc2)CC1)=C\c1ccco1	-	-	6.31µM	-	-
CCCCc1nc2cc(C(=O)N3CCC(O)CC3)ccc2o1	-	-	3.5µM	-	?
CCOC(=O)C(C)Oc1cccc2c(=O)n(CC(=O)NCc3ccc(F)cc3)ccc12 (centres undefined)	-	-	-	-	0.316µM
COc1ccc(OCc2cc(-c3ccc(Cl)cc3)no2)cc1	-	-	-	-	-
Oc1c(C(Nc2cccnc2)c2ccccc2F)ccc2cccnc12 (centres undefined)	.	.	-	.	.
Cc1ccc(NC(=O)CCc2c(C)nn(-c3ccc(N4CCCCC4)nn3)c2C)cc1F	-	-	3.2µM	-	-
Cc1ccc(CC(=O)Nc2cccc(C)n2)cc1	-	-	10µM	-	.
c1cncc(-c2nnc(-c3ccco3)o2)c1	-	-	-	-	-
SMILES	p53 reactivator	TCR act	BRCA1 expr up	IL2 activator	uPA generation
O=c1[nH]c(CN2CCN(c3ccc(O)cc3)CC2)nc2scc(-c3ccc(Cl)cc3)c12	-	-	-	-	5µM
CC(NC(=O)Nc1ccc(Cl)c(Cl)c1)C(c1ccccc1)N1CCOCC1 (centres undefined)	-	-	-	-	5.01µM
CCOc1ccc(C(=O)Nc2cc(C)on2)cc1	-	-	?	-	.
COc1ccccc1-c1nc(-c2ccccn2)no1	-	-	-	-	1.41µM
CCc1ccccc1NC(=O)COc1ccc2c(c1)OCO2	-	-	-	-	-
CC(C)OC(=O)c1ccc(NC(=O)c2ccccc2)cc1	?	-	2.51µM	-	-
COc1ccc(NC(=O)CN(C)C(=O)CNC(=O)c2sc3ccccc3c2Cl)cc1	?	-	7.94µM	-	-
Cc1ccc(Cn2ccc(NC(=O)c3noc4c3CCCCC4)n2)cc1	-	-	-	-	-
CN1C(=O)/C(=C\c2ccc(OC(=O)c3ccco3)cc2)SC1=S	-	-	-	-	-
Oc1ccccc1-c1nnc(COc2ccccc2)o1	?	-	-	-	-
Nc1nc(SCc2ccc(Cl)cc2Cl)nc2nc3c(cc12)CCCC3	-	-	-	82	-
O=[N+]([O-])c1ccc(COc2ccc(CN3CCCCC3)cc2)cc1	.	-	7.9µM	-	?
CC(=O)Nc1ccc(S(=O)(=O)NC2=NCN(C(C)C)CN2)cc1	.	.	-	.	.
CCOC(=O)c1cc(-c2ccc(C)cc2)nn1Cc1ccccc1	.	.	10µM	.	.
O=C(Nc1ccc(NC(=O)c2ccco2)cc1)c1ccco1	-	-	10µM	-	-
COc1ccc(NC(=O)c2cc3ccccn3n2)cc1	-	-	-	-	4.5µM
COC(=O)c1cc(Cl)ccc1NC(=O)Cn1c(C)cc(C)c(C#N)c1=O	.	.	-	.	.
Cc1occc1C(=O)NCCCc1ccccc1	?	-	12.6µM	-	-
Nc1nc(-c2ccc3c(c2)CCCC3)cs1	?	-	3.16µM	-	-
CN(C(=O)/C=C/c1ccc2c(c1)OCO2)c1ccccc1	-	.	3.16µM	-	-
CC(C)(C)C(=O)Nc1c(C(=O)N2CCN(c3ccc(F)cc3)CC2)oc2ccccc12	.	.	-	.	.
Cc1ccsc1C(=O)OCC(=O)N1CCc2ccccc2C1	-	-	7.94µM	-	-
O=C(NCC(=O)N1CCN(c2ncccn2)CC1)c1ccccc1F	-	-	7.94µM	-	-
O=C(COC(=O)c1ccccc1F)NC1CCCC1	-	-	-	-	-
O=C1N/C(=C/c2ccc(N3CCCC3)cc2)C(=O)N1c1ccccc1	-	-	-	157.4	-
SMILES	p53 reactivator	TCR act	BRCA1 expr up	IL2 activator	uPA generation
Cn1c(C(=O)NC2CCCCC2)cc2sccc21	?	.	5.62µM	-	-
COc1cccc(/C=C/C(=O)c2ccc[nH]2)c1	?	-	7.94µM	-	-
Cc1ccc(NC(=O)/C=C/c2ccc3c(c2)OCO3)nc1	.	-	1.58µM	-	-
COC(=O)Cc1ccc(NC(=O)c2ccc(Br)o2)cc1	?	-	12.6µM	-	-
O=C(Cn1c(=O)n(Cc2ccco2)c(=O)c2sc3ccccc3c21)Nc1ccc(F)cc1F	.	.	-	.	.
COC(=O)N/N=C/c1ccc(Oc2ccccc2)cc1	-	-	10µM	-	-
CCOC(=O)c1cccc(NS(=O)(=O)c2ccc(-c3cnc(C4CC4)o3)cc2)c1	.	.	-	.	.
Cc1ccc(-c2cc(C(=O)Nc3cc(C)ccc3O)no2)cc1	-	-	1.1µM	-	-
O=C(Cc1ccc(N2CCNC2=O)cc1)N1CCCC(Nc2cccc(F)c2)C1 (centres undefined)	-	-	-	-	1.41µM
C=CCSc1nncn1/N=C/c1ccc(OC)cc1	?	-	2.24µM	-	-
COc1cc(OC)cc(C(=O)O/N=C(\N)c2cccc(C)c2)c1	-	-	-	-	-
